Values joined by “and” are separate entries in the source; they are usually repeats but may differ in a detail not shown here. Identical values can stand only once. Inconclusive results are not listed. Active and inactive are the calls of the source. How the source made its calls: active means hit-call score of the fitted dose curve at least 0.9, where 1 is the maximum; inconclusive means response in the unintended direction; inactive means score below 0.9.
Test: CCTE_Shafer_MEA_dev_bursting_electrodes_number: CCTE's Neural Network Formation Assay for Number of Bursting Electrodes, Shafer Lab (AID 2284043)
Description: CCTE_Shafer_MEA_dev assay is conducted using Axion Biosystems 48 well microelectrode array (MEA) plates and Maestro recording system. Each well of the MEA plate contains a grid of 16 microelectrodes embedded in the culture surface. Electrically active cells, such as neurons, can be cultured over the electrodes, and electrical activity in these cells can be recorded extracellularly. The spontaneous firing of neurons is captured from each electrode on a microsecond timescale providing both temporally and spatially precise data. […] The CCTE_Shafer_MEA_dev assay uses primary cultures of rat cortical neurons. Recordings are made on days post-plating 5, 7, 9 and 12. As these cultures mature over time, neural networks develop functional activity and form cohesive networks in which electrical activity can be highly coordinated. CCTE_Shafer_MEA_dev_bursting_electrodes_number is 1 of 19 assay components of the CCTE_Shafer_MEA_dev assay. It measures the number of electrodes in a well with a burst rate of at least 1 burst (temporally-clustered group of action potential firing) every 2 minutes during a recording in a microelectrode array (MEA) using Axion Biosystems Maestro 768 channel amplifier with the AxIS adaptive spike detector. To collapse across multiple recordings made on days post-plating 5, 7, 9 and 12, the trapezoidal area-under-the-curve of the component is calculated.Data from the assay component CCTE_Shafer_MEA_dev_bursting_electrodes_number was analyzed into 1 assay endpoint. This assay endpoint, CCTE_Shafer_MEA_dev_bursting_electrodes_number, was analyzed in the negative analysis fitting direction relative to DMSO as the negative control and baseline of activity. Using a type of functional reporter, gain or loss-of-signal activity can be used to understand electrical activity.
On the day prior to culture, each well was coated thoroughly with 150 uL of 0.05% polyethyleneimine (PEI, Sigma Cat P3143) in 50 mM HEPES (Sigma Cat H7523) at a pH of 8. The plate was incubated at 37C for one hour. PEI was rinsed out with 500 uL of sterile water three times. Plates were stored at 4C until the day of culture. This culture was plated at a seeding density of 1.5 x 10^5 cells/well on a 48-well MEA plate, prepared as described above. Cells were administered via a 25 uL media/laminin ([…]; Sigma Cat L2020-1MG) drop directly onto the microelectrode array, as adding the cells with the laminin results in better attachment than pre-coating with laminin. After 2 hours, an additional 475 uL of cortical media was added and the cells returned to the incubator. Exposure starts at day 0 of plating and is continued over twelve days of network development until the experiment is terminated. Cells are fed with fresh medium on DIV 5 and 9, following the recordings on those days. The entire volume of media in the well is exchanged and any vehicle or compound treatment is renewed. Complete details are found in OP-NHEERL/ISTD/SBB/TJS/2015-03-r0 (available on request, email shafer.tim@epa.gov). Measurement of the electrical activity is non-invasive, and recordings can be made from the same plate over multiple different days of the culture. In cortical neurons, this allows for the measurement of extracellular action potentials over the period during which networks form in the MEA plate.

Question: Which outcome does the source give for C[C@@H]1C[C@H]2[C@@H]3CCC4=CC(=O)C=C[C@]4(C)[C@@]3(F)[C@@H](O)C[C@]2(C)[C@@]1(O)C(=O)CO here?
Answer: inactive

Question: Which AC50 does the source give for CN(C)C(=O)C(CCN1CCC(O)(c2ccc(Cl)cc2)CC1)(c1ccccc1)c1ccccc1 here?
Answer: 117 nM (active) and 63.8 nM (active) and 1.19 µM (active)

Question: Which AC50 does the source give for [Cl-].[Cl-].[NH2-].[NH2-].[Pt+4] here?
Answer: 5.08 µM (active)

Question: Which AC50 does the source give for c1ccc2cc3c4ccccc4c4ccccc4c3cc2c1 here?
Answer: 3.01 µM (active)

Question: Which outcome does the source give for CN(C)CCC(c1ccc(Cl)cc1)c1ccccn1 (stereo not drawn) here?
Answer: inactive

Question: For CC1(C)S[C@@H]2[C@H](NC(=O)[C@H](N)c3ccc(O)cc3)C(=O)N2[C@H]1C(=O)O, which outcome is on record?
Answer: inactive

Question: Which AC50 does the source give for CNCCC(Oc1ccc(C(F)(F)F)cc1)c1ccccc1 (stereo not drawn) here?
Answer: 1.79 µM (active)

Question: With NC(N)=Nc1nc(CSCCC(N)=NS(N)(=O)=O)cs1 as the compound, how does the outcome read?
Answer: inactive

Question: Which outcome does the source give for CC(C)(C)NCC(O)c1cc(O)cc(O)c1 (stereo not drawn) here?
Answer: inactive

Question: With Cc1c(O)cccc1C(=O)N[C@@H](CSc1ccccc1)[C@H](O)CN1C[C@H]2CCCC[C@H]2C[C@H]1C(=O)NC(C)(C)C as the compound, how does the AC50 read?
Answer: 0.819 µM (active)

Question: With c1cc2ccc3ccc4ccc5cccc6c(c1)c2c3c4c56 as the compound, how does the outcome read?
Answer: inactive

Question: Which AC50 does the source give for COc1ccc2cc3[n+](cc2c1OC)CCc1cc2c(cc1-3)OCO2 here?
Answer: 0.13 µM (active)

Question: With CC[C@H](C)C(=O)O[C@H]1CCC=C2C=C[C@H](C)[C@H](CC[C@@H]3C[C@@H](O)CC(=O)O3)[C@H]21 as the compound, how does the AC50 read?
Answer: 924 nM (active) and 911 nM (active)
